Cell viability and kynurenine production data for 16 molecules are collected here from the supplement of paper PMC13094657.

± gives the standard deviation of the averaged measurements.

Assay [1] relates to MDA-MB-231. Nature of the assay: cell viability relative to vehicle unstimulated control (fraction); higher = more viable cells. The settings on record: pre-treatment time: 18 h then 24 h IFNg/TNF.
For assay [2], the system named is MDA-MB-231. Nature of the assay: kynurenine production, fold change vs DMSO IFNg/TNF control; higher = more kynurenine produced (less inhibition). To be noted: pre-treatment time: 18 h then 24 h IFNg/TNF. Summed up: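 MDA-MB-231 cells (7 × 10^4/well, 96-well plates, seeded 24 h earlier) were pre-treated 18 h with each natural product in 0.1% DMSO, then stimulated 24 h with IFNγ (1 U/ml) and TNF (6.25 ng/ml) at 37°C. Supernatant kynurenine was read at 492 nm after trichloroacetic acid and p-dimethylaminobenzaldehyde treatment, against 0–100 μM standards. Kynurenine production is the fold change over cytokine-stimulated vehicle wells on the same plate, averaged over duplicate plates in the first screening round.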
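For cell viability relative to vehicle unstimulated control in this document: viability of the cells left after supernatant collection, read with Deep Blue dye added for 4 h, as absorbance at 570 nm minus 600 nm.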

Take `C[C@@H]1CC[C@@]2(OC1)O[C@H]1C[C@H]3[C@@H]4CC=C5C[C@@H](O)C[C@@H](O)[C@]5(C)[C@H]4CC[C@]3(C)[C@H]1[C@@H]2C` [Ruscogenin] (compound dose: 10 uM): the cell viability in the assay with MDA-MB-231 [1] was found to be 1.01 ± 0.037. The kynurenine production in the assay with MDA-MB-231 [2] worked out at 1.32 ± 0.2.
For the molecule `C[C@H]1[C@H](C)CC[C@]2(C(=O)O[C@@H]3O[C@H](CO[C@@H]4O[C@H](CO)[C@@H](O[C@@H]5O[C@@H](C)[C@H](O)[C@@H](O)[C@H]5O)[C@H](O)[C@H]4O)[C@@H](O)[C@H](O)[C@H]3O)CC[C@]3(C)C(=CC[C@@H]4[C@@]5(C)C[C@@H](O)[C@H](O)[C@@](C)(CO)[C@@H]5[C@H](O)C[C@]43C)[C@H]12` [Madecassoside] (compound dose: 10 uM), the cell viability in the assay with MDA-MB-231 [1] was 1.03 ± 0.042. Besides, the kynurenine production with MDA-MB-231 [2] came out at 0.817 ± 0.099.
The like results for `CC(C)=CCC[C@](C)(O[C@@H]1O[C@H](CO[C@@H]2OC[C@H](O)[C@H](O)[C@H]2O)[C@@H](O)[C@H](O)[C@H]1O)[C@H]1CC[C@]2(C)[C@@H]1[C@H](O)C[C@@H]1[C@@]3(C)CC[C@H](O[C@@H]4O[C@H](CO)[C@@H](O)[C@H](O)[C@H]4O[C@@H]4O[C@H](CO)[C@@H](O)[C@H](O)[C@H]4O)C(C)(C)[C@@H]3CC[C@]12C` [Ginsenoside Rb2] (compound dose: 10 uM) were, in that order, 0.968 ± 0.04 and 0.88 ± 0.14.
The like results for `CC1(C)CC[C@]2(C(=O)O)CC[C@]3(C)C(=CC[C@@H]4[C@@]5(C)C[C@@H](O)[C@H](O)C(C)(C)[C@@H]5CC[C@]43C)[C@@H]2C1` [Maslinic acid] (compound dose: 10 uM) were, in that order, 0.962 ± 0.032 and 0.876 ± 0.12.
Consider `C[C@H]1[C@H](C)CC[C@]2(C(=O)O)CC[C@]3(C)C(=CC[C@@H]4[C@@]5(C)C[C@@H](O)[C@H](O)[C@@](C)(CO)[C@@H]5CC[C@]43C)[C@H]12` [Asiatic acid] (compound dose: 10 uM), for which the cell viability in the assay with MDA-MB-231 [1] came out at 1.01 ± 0.018. The kynurenine production in the assay on MDA-MB-231 [2] came out at 0.85 ± 0.16.
The like results for `C[C@]1(OC(=O)/C=C/c2ccccc2)C[C@@H](O)[C@]2(O)C=CO[C@@H](O[C@@H]3O[C@H](CO)[C@@H](O)[C@H](O)[C@H]3O)[C@@H]21` [Harpagoside] (compound dose: 10 uM) were, in that order, 0.987 ± 0.013 and 0.91 ± 0.17.
Consider `C=C1C(=O)O[C@H]2C[C@@H](C)[C@@H]3CCC(=O)[C@@]3(C)[C@@H](OC(C)=O)[C@H]12` [Ergolide] (compound dose: 10 uM), for which, in the assay with MDA-MB-231 [1], the cell viability turned out to be 0.992 ± 0.072. In the assay with MDA-MB-231 [2], the kynurenine production came out at 0.246 ± 0.13.
The like results for `C=C[C@@](C)(/C=C/c1ccc(O)cc1)CCC=C(C)C` [Bakuchiol] (compound dose: 10 uM) were, in that order, 0.95 ± 0.037 and 0.736 ± 0.018.
The like results for `CC=C1[C@H](O[C@@H]2O[C@H](CO)[C@@H](O)[C@H](O)[C@H]2O)OC=C(C(=O)OC)[C@H]1CC(=O)OC[C@H]1O[C@@H](OCCc2ccc(O)cc2)[C@H](O)[C@@H](O)[C@@H]1O` (stereo in doubt) [Specnuezhenide] (compound dose: 10 uM) were, in that order, 1 ± 0.026 and 0.905 ± 0.21.
In the case of `CC1(C)[C@@H](O)CC[C@]2(C)[C@H]3C(=O)C=C4[C@H]5C[C@@](C)(C(=O)O)CC[C@]5(C)CC[C@@]4(C)[C@]3(C)CC[C@@H]12` [18α-Glycyrrhetinic acid] (compound dose: 10 uM), the cell viability in the assay with MDA-MB-231 [1] turned out to be 1.06 ± 0.11. The kynurenine production in the assay on MDA-MB-231 [2] turned out to be 0.943 ± 0.14.
The like results for `C[C@H]1O[C@@H](O[C@H]2[C@@H](O)C[C@H](O[C@H]3[C@@H](O)C[C@H](O[C@H]4CC[C@@]5(C)[C@H](CC[C@@H]6[C@@H]5C[C@@H](O)[C@]5(C)[C@@H](C7=CC(=O)OC7)CC[C@]65O)C4)O[C@@H]3C)O[C@@H]2C)C[C@H](O)[C@@H]1O` [Digoxin] (compound dose: 10 uM) were, in that order, 0.543 ± 0.066 and 0.103 ± 0.071.
The like results for `CC(=O)c1c[nH]c2ccccc12` [3-acetylindol] (compound dose: 10 uM) were, in that order, 0.955 ± 0.15 and 1.11 ± 0.14.
The like results for `C[C@@H]1CC[C@]2(C(=O)O)CC[C@]3(C)C(=CCC4[C@@]5(C)CC[C@H](O[C@@H]6OC[C@H](O)[C@H](O)[C@H]6O)C(C)(C)C5CC[C@]43C)[C@@H]2[C@]1(C)O` (some centres not stated) [Ziyuglycoside II] (compound dose: 10 uM) were, in that order, 0.934 ± 0.014 and 0.646 ± 0.0077.
`C/C=C(\C)C(=O)O[C@H]1[C@H](O)[C@]2(COC(C)=O)[C@@H](O)C[C@]3(C)C(=CC[C@@H]4[C@@]5(C)CC[C@H](O[C@@H]6O[C@H](C(=O)O)[C@@H](O)[C@H](O)[C@H]6O)[C@@](C)(CO)[C@@H]5CC[C@]43C)[C@@H]2CC1(C)C` [Gymnemic acid I] (compound dose: 10 uM): the cell viability in the assay on MDA-MB-231 [1] was 1.1 ± 0.017. In addition, in the assay on MDA-MB-231 [2], the kynurenine production worked out at 1.43 ± 0.11.
The like results for `CC12CCC(C1)C(C)(C)C2O` (configuration not stated) [Fenchyl alcohol] (compound dose: 10 uM) were, in that order, 1.03 ± 0.041 and 0.817 ± 0.31.
The like results for `COC(=O)[C@]1(C)CC[C@]2(C(=O)O[C@@H]3O[C@H](CO)[C@@H](O)[C@H](O)[C@H]3O)CC[C@]3(C)C(=CC[C@@H]4[C@@]5(C)C[C@H](O)[C@H](O[C@@H]6OC[C@@H](O[C@@H]7O[C@H](CO)[C@@H](O)[C@H](O)[C@H]7O)[C@H](O)[C@H]6O)[C@@](C)(CO)C5CC[C@]43C)[C@H]2C1` (some centres not stated) [Esculentoside H] (compound dose: 10 uM) were, in that order, 0.984 ± 0.043 and 0.825 ± 0.099.
